{
  "source": "PubChem BioAssay (NCI)",
  "note": "This is part of a sample that, as a whole, favours compounds with a hit. Of some 83,000 tested, about 20% had one in any assay.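 How to read the values: 0–100, growth inhibition (40 = 60% inhibited); 0, no net growth; -100 to 0, cell death (-40 = 40% of starting cells died; -100 = all dead).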 Active and inactive are the calls of the source. The calls were made as follows: active = growth percent below 10; inactive = the rest.",
  "data": [
    {"system": "NCI-H522 lung", "assay": "NCI-60 one-dose screen, 48 h (100 = growth as untreated, 0 = no growth, -100 = all killed)", "conditions": "10 µM", "values": [
      {"smiles": "O=[N+]([O-])c1ccc(Sc2ccncn2)c([N+](=O)[O-])c1", "growth": "-62.2% (active)"},
      {"smiles": "COc1ccc(NC(=O)CCl)cc1", "growth": "47.8% (inactive)"},
      {"smiles": "Cc1cc(=O)cc(C)n1-c1ccccc1", "growth": "102% (inactive)"},
      {"smiles": "CC(=O)Oc1ccc(Br)cc1C(=O)O", "growth": "91.4% (inactive)"},
      {"smiles": "CC1CCC(C(=O)O)N1", "note": "(stereo unspecified)", "growth": "91.3% (inactive)"},
      {"smiles": "O=C(CCNNC(=O)c1ccncc1)NCc1ccccc1", "growth": "58.2% (inactive)"},
      {"smiles": "CCOC(=O)c1[nH]c(C)c(C(C)=O)c1C", "growth": "83.8% (inactive)"},
      {"smiles": "CCOc1ccc(/C=C/C(=O)c2ccccc2)cc1", "growth": "76.9% (inactive)"},
      {"smiles": "Cc1cc(C)c(N)c(S(=O)(=O)O)c1", "growth": "97% (inactive)"},
      {"smiles": "CC(C)CCCC(=O)O", "growth": "103% (inactive)"},
      {"smiles": "N#Cc1c(N)sc(=S)c2c1CCCC2", "growth": "102% (inactive)"},
      {"smiles": "Cc1cccc(C(=O)N(C(C)C)C(C)C)c1", "growth": "79.9% (inactive)"},
      {"smiles": "O=C(O)C(c1ccccc1)C(O)c1ccccc1", "note": "(stereo unspecified)", "growth": "96.1% (inactive)"},
      {"smiles": "S=C(Nc1ccccc1)N1CCCCC1", "growth": "94.9% (inactive)"},
      {"smiles": "N=c1c(C(=O)OCc2ccccc2)ncc(CCl)n1O", "growth": "-43.4% (active)"},
      {"smiles": "O=C(c1ccc(O)cc1)c1ccc(O)cc1", "growth": "95.8% (inactive)"},
      {"smiles": "O=C(CS)Nc1ccc2ccccc2c1", "growth": "118% (inactive)"},
      {"smiles": "O=c1cc(-c2ccccc2)oc2c1ccc1ccccc12", "growth": "79.3% (inactive)"},
      {"smiles": "O=c1cc2oc3cc(O)c(O)cc3c(-c3ccccc3O)c-2cc1O", "growth": "66.8% (inactive)"},
      {"smiles": "Nc1ccccc1C(=O)Nc1ccc(Cl)cc1Cl", "growth": "78.5% (inactive)"},
      {"smiles": "O=C(c1ccc(Cl)cc1)c1ccccc1Cl", "growth": "90.7% (inactive)"},
      {"smiles": "CNC(=S)NC(C)(C)C", "growth": "98% (inactive)"},
      {"smiles": "CCCC(=O)Nc1ccc2c(c1)CN1C(=O)c3ccccc3C1=N2", "growth": "106% (inactive)"},
      {"smiles": "c1ccc(/C(=N\\N=C(/c2ccccc2)c2cccs2)c2cccs2)cc1", "growth": "83.1% (inactive)"},
      {"smiles": "CCOC(=O)C1=C(C)NC(=O)NC1c1cccs1", "note": "(stereo unspecified)", "growth": "101% (inactive)"},
      {"smiles": "CC1(C)N=C(N)N=C(N)N1c1cccc(Br)c1", "growth": "52.5% (inactive)"},
      {"smiles": "Oc1ccc(N=Nc2ccc(Br)cc2)c(O)c1", "growth": "-32.1% (active)"},
      {"smiles": "CN(C)CCC(=O)c1ccc(O)cc1", "growth": "102% (inactive)"},
      {"smiles": "COc1nc(N)nc2c1ncn2C1OC(CO)CC1O", "note": "(stereo unspecified)", "growth": "106% (inactive)"},
      {"smiles": "O=S(=O)(O)CC(O)CN1CCN(CCO)CC1", "note": "(stereo unspecified)", "growth": "89% (inactive)"},
      {"smiles": "O=[N+]([O-])c1ccc(-c2noc(-c3cccs3)n2)cc1", "growth": "81.7% (inactive)"},
      {"smiles": "COc1cc2cc(OC(C)=O)c3cc4c(cc3c2c(OC)c1OC)OCO4", "growth": "97.6% (inactive)"},
      {"smiles": "COC(=O)/C=C1\\Sc2cc(F)ccc2NC1=O", "growth": "107% (inactive)"},
      {"smiles": "CC(=O)c1ccc(C(C)(C)C)cc1", "growth": "99.6% (inactive)"},
      {"smiles": "CCC(O)CC(CC)CO", "note": "(stereo unspecified)", "growth": "117% (inactive)"},
      {"smiles": "O=[N+]([O-])c1ccc(/C=C/C=C/c2ccccc2)c(Cl)c1", "growth": "80.9% (inactive)"},
      {"smiles": "Nc1ccc(CC(=O)O)c(N)c1", "growth": "99.3% (inactive)"},
      {"smiles": "O=[N+]([O-])c1ccc(N=Nc2ccccc2)cc1", "growth": "81.1% (inactive)"}
    ]},
    {"system": "A549/ATCC NSCLC", "assay": "NCI-60 one-dose screen, 48 h (100 = growth as untreated, 0 = no growth, -100 = all killed)", "conditions": "10 µM", "values": [
      {"smiles": "O=[N+]([O-])c1ccc(Sc2ccncn2)c([N+](=O)[O-])c1", "growth": "122% (inactive)"},
      {"smiles": "COc1ccc(NC(=O)CCl)cc1", "growth": "84.6% (inactive)"},
      {"smiles": "Cc1cc(=O)cc(C)n1-c1ccccc1", "growth": "99.1% (inactive)"},
      {"smiles": "CC(=O)Oc1ccc(Br)cc1C(=O)O", "growth": "103% (inactive)"},
      {"smiles": "CC1CCC(C(=O)O)N1", "note": "(stereo unspecified)", "growth": "99.4% (inactive)"},
      {"smiles": "O=C(CCNNC(=O)c1ccncc1)NCc1ccccc1", "growth": "104% (inactive)"},
      {"smiles": "CCOC(=O)c1[nH]c(C)c(C(C)=O)c1C", "growth": "105% (inactive)"},
      {"smiles": "CCOc1ccc(/C=C/C(=O)c2ccccc2)cc1", "growth": "97.5% (inactive)"},
      {"smiles": "Cc1cc(C)c(N)c(S(=O)(=O)O)c1", "growth": "114% (inactive)"},
      {"smiles": "CC(C)CCCC(=O)O", "growth": "105% (inactive)"},
      {"smiles": "N#Cc1c(N)sc(=S)c2c1CCCC2", "growth": "105% (inactive)"},
      {"smiles": "Cc1cccc(C(=O)N(C(C)C)C(C)C)c1", "growth": "86.3% (inactive)"},
      {"smiles": "O=C(O)C(c1ccccc1)C(O)c1ccccc1", "note": "(stereo unspecified)", "growth": "90.8% (inactive)"},
      {"smiles": "S=C(Nc1ccccc1)N1CCCCC1", "growth": "99.2% (inactive)"},
      {"smiles": "N=c1c(C(=O)OCc2ccccc2)ncc(CCl)n1O", "growth": "101% (inactive)"},
      {"smiles": "O=C(c1ccc(O)cc1)c1ccc(O)cc1", "growth": "96.9% (inactive)"},
      {"smiles": "O=C(CS)Nc1ccc2ccccc2c1", "growth": "122% (inactive)"},
      {"smiles": "O=c1cc(-c2ccccc2)oc2c1ccc1ccccc12", "growth": "73.6% (inactive)"},
      {"smiles": "O=c1cc2oc3cc(O)c(O)cc3c(-c3ccccc3O)c-2cc1O", "growth": "108% (inactive)"},
      {"smiles": "Nc1ccccc1C(=O)Nc1ccc(Cl)cc1Cl", "growth": "102% (inactive)"},
      {"smiles": "O=C(c1ccc(Cl)cc1)c1ccccc1Cl", "growth": "95.1% (inactive)"},
      {"smiles": "CNC(=S)NC(C)(C)C", "growth": "98.3% (inactive)"},
      {"smiles": "CCCC(=O)Nc1ccc2c(c1)CN1C(=O)c3ccccc3C1=N2", "growth": "90% (inactive)"},
      {"smiles": "c1ccc(/C(=N\\N=C(/c2ccccc2)c2cccs2)c2cccs2)cc1", "growth": "105% (inactive)"},
      {"smiles": "CCOC(=O)C1=C(C)NC(=O)NC1c1cccs1", "note": "(stereo unspecified)", "growth": "94.8% (inactive)"},
      {"smiles": "CC1(C)N=C(N)N=C(N)N1c1cccc(Br)c1", "growth": "30.6% (inactive)"},
      {"smiles": "Oc1ccc(N=Nc2ccc(Br)cc2)c(O)c1", "growth": "12.5% (inactive)"},
      {"smiles": "CN(C)CCC(=O)c1ccc(O)cc1", "growth": "103% (inactive)"},
      {"smiles": "COc1nc(N)nc2c1ncn2C1OC(CO)CC1O", "note": "(stereo unspecified)", "growth": "111% (inactive)"},
      {"smiles": "O=S(=O)(O)CC(O)CN1CCN(CCO)CC1", "note": "(stereo unspecified)", "growth": "98.8% (inactive)"},
      {"smiles": "O=[N+]([O-])c1ccc(-c2noc(-c3cccs3)n2)cc1", "growth": "81.3% (inactive)"},
      {"smiles": "COc1cc2cc(OC(C)=O)c3cc4c(cc3c2c(OC)c1OC)OCO4", "growth": "106% (inactive)"},
      {"smiles": "COC(=O)/C=C1\\Sc2cc(F)ccc2NC1=O", "growth": "95.7% (inactive)"},
      {"smiles": "CC(=O)c1ccc(C(C)(C)C)cc1", "growth": "101% (inactive)"},
      {"smiles": "CCC(O)CC(CC)CO", "note": "(stereo unspecified)", "growth": "105% (inactive)"},
      {"smiles": "O=[N+]([O-])c1ccc(/C=C/C=C/c2ccccc2)c(Cl)c1", "growth": "89.8% (inactive)"},
      {"smiles": "Nc1ccc(CC(=O)O)c(N)c1", "growth": "99.7% (inactive)"},
      {"smiles": "O=[N+]([O-])c1ccc(N=Nc2ccccc2)cc1", "growth": "89% (inactive)"}
    ]}
  ]
}
